In PubChem BioAssay (EPA / NIEHS):
“And” between values parts separate entries of the source, which are not always exact repeats. Equal values may be shown once. Results filed as inconclusive are left out. A structure can be active in one record and inactive in another. The source made the active and inactive calls. The calls were made as follows, unless noted: active = hit-call score of the fitted dose curve at least 0.9, where 1 is the maximum; inactive = score below 0.9.

What was measured:
[1] = target: human Peroxisome Proliferator-activated Receptor delta (PPARd), PPARD (gene 5467) (UniProt Q03181); test: ATG_PPARd_TRANS: Attagene TRANS-FACTORIAL HepG2 Assay for human Peroxisome Proliferator-activated Receptor delta (PPARd) (AID 2283002; active = hit-call score of the fitted dose curve at least 0.9, where 1 is the maximum)
human Peroxisome Proliferator-activated Receptor delta (PPARd), PPARD (gene 5467), sequence (Q03181 whole entry, looked up): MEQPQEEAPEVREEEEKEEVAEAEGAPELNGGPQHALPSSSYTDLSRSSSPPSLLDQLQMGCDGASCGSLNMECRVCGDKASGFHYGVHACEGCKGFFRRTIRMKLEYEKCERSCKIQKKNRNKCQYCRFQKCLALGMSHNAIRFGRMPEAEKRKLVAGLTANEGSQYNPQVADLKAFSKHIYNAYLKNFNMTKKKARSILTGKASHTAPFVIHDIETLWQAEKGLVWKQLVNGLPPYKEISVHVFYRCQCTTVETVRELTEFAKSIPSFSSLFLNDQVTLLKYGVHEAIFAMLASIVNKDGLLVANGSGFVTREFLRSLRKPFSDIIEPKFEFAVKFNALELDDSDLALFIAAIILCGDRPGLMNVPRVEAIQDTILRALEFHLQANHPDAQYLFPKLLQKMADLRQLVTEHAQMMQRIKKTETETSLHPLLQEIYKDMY
Outline: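 Cell-based TRANS reporter: HepG2, transient MRTU transfection, 24 h exposure. Readout = reporter mRNA (RT-PCR/CE, 6-FAM). Gain-of-signal fit vs DMSO control.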

[2] = read-out: Intercellular Adhesion Molecule 1 (ICAM1), ICAM1 (gene 3383); test: BSK_3C_ICAM1: BioMAP Diversity Plus: 3C Assay for Intercellular Adhesion Molecule 1 (ICAM1) Biomarker Activity (AID 2283003); conditions: primary human endothelial cells (HUVEC); actives raise or lower the signal
Outline: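 ELISA read-out of ICAM-1; HUVEC (primary human), 3C system, 24 h post-dosing; bidirectional fit vs DMSO baseline.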

[3] = BSK_3C_Proliferation: Cell Proliferation Assessment in the BioMAP Diversity Plus: 3C Assay (AID 2283006); conditions: primary human endothelial cells (HUVEC);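 as to AC50: potency may reflect either rise or fall in cell number versus DMSO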
Outline: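 HUVEC, sub-confluent; 48 h chemical exposure; 10% TCA fix, 0.1% SRB stain, A560 total protein. Gain or loss of signal fitted both directions vs DMSO control.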

[4] = target: Peroxisome proliferator-activated receptor gamma (Homo sapiens) (UniProt P37231); test: ATG_PPARg_TRANS: Attagene TRANS-FACTORIAL HepG2 Assay for human Peroxisome Proliferator-activated Receptor-gamma (PPARg) (AID 2283007; active = hit-call score of the fitted dose curve at least 0.9, where 1 is the maximum)
Peroxisome proliferator-activated receptor gamma (Homo sapiens), sequence (P37231 whole entry, looked up, the tested form may be a part): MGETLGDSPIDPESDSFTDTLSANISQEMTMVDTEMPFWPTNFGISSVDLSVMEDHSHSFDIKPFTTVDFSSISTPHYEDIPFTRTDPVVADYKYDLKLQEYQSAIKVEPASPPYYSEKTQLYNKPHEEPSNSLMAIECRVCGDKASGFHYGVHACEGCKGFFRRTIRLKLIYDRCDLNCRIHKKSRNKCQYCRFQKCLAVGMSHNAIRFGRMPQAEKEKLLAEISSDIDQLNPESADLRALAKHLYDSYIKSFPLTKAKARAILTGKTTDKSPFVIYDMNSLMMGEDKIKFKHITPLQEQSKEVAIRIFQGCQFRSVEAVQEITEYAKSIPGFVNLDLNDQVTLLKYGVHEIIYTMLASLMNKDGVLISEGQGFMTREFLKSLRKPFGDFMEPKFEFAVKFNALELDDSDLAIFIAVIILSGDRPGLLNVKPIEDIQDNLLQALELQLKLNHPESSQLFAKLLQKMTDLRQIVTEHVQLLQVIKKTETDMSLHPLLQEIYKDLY
Outline: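 Endpoint reflects upward reporter mRNA change versus DMSO controls. Setup: transiently transfected HepG2, GAL4-UAS reporters driven by chimeric NR-Gal4, 24 h incubation, RT-PCR with capillary electrophoresis read-out.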

[5] = target: Nuclear receptor subfamily 1 group I member 2 (Homo sapiens) (UniProt O75469); test: ATG_PXR_TRANS: Attagene TRANS-FACTORIAL HepG2 Assay for human Pregnane X Receptor (PXR) (AID 2283008; active = hit-call score of the fitted dose curve at least 0.9, where 1 is the maximum)
Nuclear receptor subfamily 1 group I member 2 (Homo sapiens), sequence (O75469 whole entry, looked up, the tested form may be a part): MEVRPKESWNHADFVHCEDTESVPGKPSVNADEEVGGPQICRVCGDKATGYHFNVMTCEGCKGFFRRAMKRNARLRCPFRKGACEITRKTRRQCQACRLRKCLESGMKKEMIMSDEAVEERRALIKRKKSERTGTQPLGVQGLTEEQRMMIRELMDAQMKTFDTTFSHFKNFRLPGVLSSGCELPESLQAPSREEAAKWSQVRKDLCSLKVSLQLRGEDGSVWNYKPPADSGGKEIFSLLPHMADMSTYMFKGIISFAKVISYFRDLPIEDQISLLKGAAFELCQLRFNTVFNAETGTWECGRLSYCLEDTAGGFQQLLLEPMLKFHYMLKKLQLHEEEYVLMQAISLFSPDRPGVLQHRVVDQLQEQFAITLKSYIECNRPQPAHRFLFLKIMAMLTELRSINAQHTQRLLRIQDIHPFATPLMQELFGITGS
Outline: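 Multiplexed TRANS reporter panel in HepG2; this component tracks PXR-Gal4-driven reporter mRNA after 24 h dosing, measured by RT-PCR with capillary electrophoresis fluorescence, fitted against DMSO.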

[6] = target: human Retinoic Acid Receptor gamma (RARg), RARG (gene 5916) (UniProt P13631); test: ATG_RARg_TRANS: Attagene TRANS-FACTORIAL HepG2 Assay for human Retinoic Acid Receptor gamma (RARg) (AID 2283009; active = hit-call score of the fitted dose curve at least 0.9, where 1 is the maximum)
Outline: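 Readout: reporter transcript levels via RT-PCR, 6-FAM primer-extension labelling, HpaI digestion and capillary electrophoresis. Cells: HepG2 carrying transfected RARg-GAL4 chimera plus UAS reporter set. Dosing 24 h; DMSO negative control.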

[7] = target: human RAR-related Orphan Receptor beta (RORb), RORB (gene 6096) (UniProt Q92753); test: ATG_RORb_TRANS: Attagene TRANS-FACTORIAL HepG2 Assay for human RAR-related Orphan Receptor beta (RORb) (AID 2283010; active = hit-call score of the fitted dose curve at least 0.9, where 1 is the maximum)
human RAR-related Orphan Receptor beta (RORb), RORB (gene 6096), sequence (Q92753 whole entry, looked up, the tested form may be a part): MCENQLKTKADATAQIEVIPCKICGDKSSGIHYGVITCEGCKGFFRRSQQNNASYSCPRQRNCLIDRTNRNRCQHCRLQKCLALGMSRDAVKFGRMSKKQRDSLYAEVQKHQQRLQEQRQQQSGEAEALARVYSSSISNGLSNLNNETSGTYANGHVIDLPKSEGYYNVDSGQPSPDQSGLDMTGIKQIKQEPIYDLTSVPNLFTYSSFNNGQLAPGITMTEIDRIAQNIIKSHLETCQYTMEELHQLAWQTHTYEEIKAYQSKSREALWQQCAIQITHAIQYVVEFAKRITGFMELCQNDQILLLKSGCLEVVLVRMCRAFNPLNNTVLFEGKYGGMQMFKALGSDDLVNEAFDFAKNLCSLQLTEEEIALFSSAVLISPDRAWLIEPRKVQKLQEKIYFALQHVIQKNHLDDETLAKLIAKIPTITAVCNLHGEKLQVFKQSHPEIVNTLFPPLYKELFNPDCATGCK
Outline: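 HepG2, transient MRTU transfection (GAL4-UAS reporters, exogenous NR-Gal4 chimeras); 24 h compound exposure; total RNA → RT-PCR → 6-FAM primer extension → HpaI digest → CE fluorescence. Positive direction vs DMSO baseline.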

[8] = target: Retinoic acid receptor RXR-alpha (Homo sapiens) (UniProt P19793); test: ATG_RXRa_TRANS: Attagene TRANS-FACTORIAL HepG2 Assay for human Retinoid X Receptor alpha (RXRa) (AID 2283012; active = hit-call score of the fitted dose curve at least 0.9, where 1 is the maximum)
Retinoic acid receptor RXR-alpha (Homo sapiens), sequence (P19793 whole entry, looked up, the tested form may be a part): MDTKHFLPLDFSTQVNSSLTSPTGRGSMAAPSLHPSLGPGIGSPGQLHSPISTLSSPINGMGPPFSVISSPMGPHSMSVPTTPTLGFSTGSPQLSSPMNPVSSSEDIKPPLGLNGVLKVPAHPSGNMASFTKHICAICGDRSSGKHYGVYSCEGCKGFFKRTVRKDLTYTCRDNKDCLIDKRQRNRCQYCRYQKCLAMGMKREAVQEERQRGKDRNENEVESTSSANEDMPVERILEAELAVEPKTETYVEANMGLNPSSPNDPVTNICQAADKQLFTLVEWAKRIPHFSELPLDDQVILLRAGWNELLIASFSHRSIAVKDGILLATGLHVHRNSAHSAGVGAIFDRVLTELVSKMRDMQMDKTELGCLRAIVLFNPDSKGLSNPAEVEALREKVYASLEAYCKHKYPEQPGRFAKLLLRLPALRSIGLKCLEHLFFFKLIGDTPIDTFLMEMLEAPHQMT
Outline: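 Read-out: fluorescent reporter-transcript fragments quantified by capillary electrophoresis after RT-PCR. Transiently transfected HepG2 cells carrying GAL4-UAS reporters and NR-GAL4 chimeras were exposed to chemical for 24 h; activity scored as increase over DMSO.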

[9] = target: human Retinoid X Receptor beta (RXRb), RXRB (gene 6257) (UniProt P28702); test: ATG_RXRb_TRANS: Attagene TRANS-FACTORIAL HepG2 Assay for human Retinoid X Receptor beta (RXRb) (AID 2283013; active = hit-call score of the fitted dose curve at least 0.9, where 1 is the maximum)
human Retinoid X Receptor beta (RXRb), RXRB (gene 6257), sequence (P28702 whole entry, looked up, the tested form may be a part): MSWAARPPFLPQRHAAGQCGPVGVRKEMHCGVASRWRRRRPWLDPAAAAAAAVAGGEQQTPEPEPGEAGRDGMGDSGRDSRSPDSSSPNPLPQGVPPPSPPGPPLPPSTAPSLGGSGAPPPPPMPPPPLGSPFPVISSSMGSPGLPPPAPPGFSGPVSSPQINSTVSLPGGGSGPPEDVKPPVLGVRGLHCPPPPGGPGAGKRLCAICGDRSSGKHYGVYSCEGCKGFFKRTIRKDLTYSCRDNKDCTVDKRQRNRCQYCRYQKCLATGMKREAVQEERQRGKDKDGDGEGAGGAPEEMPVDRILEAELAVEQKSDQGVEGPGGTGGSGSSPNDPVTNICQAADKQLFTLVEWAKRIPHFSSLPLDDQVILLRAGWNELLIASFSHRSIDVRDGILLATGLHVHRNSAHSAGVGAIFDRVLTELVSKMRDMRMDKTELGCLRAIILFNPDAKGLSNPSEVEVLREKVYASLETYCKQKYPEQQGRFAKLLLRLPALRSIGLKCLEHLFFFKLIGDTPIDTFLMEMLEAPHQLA
Outline: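 Read-out: reporter mRNA induction via RT-PCR plus capillary electrophoresis fluorescence, analysed as signal increase relative to DMSO. Cells were human HepG2, transiently transfected with GAL4-UAS reporter constructs and chimeric receptor-Gal4 fusions, dosed for 24 h.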

[10] = target: human Thyroid Receptor alpha (THRa1), THRA (gene 7067) (UniProt P10827); test: ATG_THRa1_TRANS: Attagene TRANS-FACTORIAL HepG2 Assay for human Thyroid Receptor alpha (THRa1) (AID 2283014; active = hit-call score of the fitted dose curve at least 0.9, where 1 is the maximum)
human Thyroid Receptor alpha (THRa1), THRA (gene 7067), sequence (P10827 whole entry, looked up, the tested form may be a part): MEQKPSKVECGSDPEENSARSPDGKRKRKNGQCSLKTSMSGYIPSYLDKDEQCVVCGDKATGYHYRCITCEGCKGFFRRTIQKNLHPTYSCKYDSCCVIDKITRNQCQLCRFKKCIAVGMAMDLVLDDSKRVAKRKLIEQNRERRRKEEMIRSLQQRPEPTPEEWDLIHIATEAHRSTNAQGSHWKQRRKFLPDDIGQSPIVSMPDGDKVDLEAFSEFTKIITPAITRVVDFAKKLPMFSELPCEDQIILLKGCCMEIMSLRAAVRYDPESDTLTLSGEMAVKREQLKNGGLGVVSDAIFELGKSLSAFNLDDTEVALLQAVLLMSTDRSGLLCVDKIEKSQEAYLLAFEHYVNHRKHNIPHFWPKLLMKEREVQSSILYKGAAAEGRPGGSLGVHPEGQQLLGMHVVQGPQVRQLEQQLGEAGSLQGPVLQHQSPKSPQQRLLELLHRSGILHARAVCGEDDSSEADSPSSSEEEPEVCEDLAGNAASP
Outline: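 First, HepG2 cells receive multiple GAL4-UAS reporter units and the chimeric receptor. They are then dosed for 24 h, after which RNA is reverse-transcribed, amplified, labelled, HpaI-cut and sized by capillary electrophoresis; gain relative to DMSO is scored.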

[11] = read-out: E-selectin (Homo sapiens) (UniProt P16581); test: BSK_3C_Eselectin: BioMAP Diversity Plus: 3C Assay for Eselectin Biomarker Activity (AID 2283015); conditions: primary human endothelial cells (HUVEC); actives raise or lower the signal;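 also: cell surface E-selectin protein quantified by ELISA 24 h after dosing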
Outline: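 Human vascular endothelium from umbilical vein is exposed to test chemicals for 24 h. E-selectin levels are read by ELISA and compared with DMSO controls.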

[12] = read-out: Interleukin-1 alpha (IL1a), IL1A (gene 3552); test: BSK_BE3C_IL1a: BioMAP Diversity Plus: BE3C Assay for Interleukin-1 alpha (IL1a) Biomarker Activity (AID 2283016); conditions: primary human bronchial epithelial cells; actives raise or lower the signal
Outline: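 ELISA read-out of IL-1a from human lung bronchial epithelial primary cells, 24 h post-dose. Gain or loss of signal fitted relative to DMSO negative control.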

[13] = read-out: Monocyte Chemoattractant Protein-1 (MCP1), CCL2 (gene 6347); test: BSK_3C_MCP1: BioMAP Diversity Plus: 3C Assay for Monocyte Chemoattractant Protein-1 (MCP1) Biomarker Activity (AID 2283017); conditions: primary human endothelial cells (HUVEC); actives raise or lower the signal
Outline: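 Endothelial cells from human umbilical vein are dosed with chemical, cultured 24 h, then assayed for MCP-1 by ELISA; both increases and decreases are modelled against DMSO controls.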

[14] = read-out: Monocyte Chemoattractant Protein-1 (MCP1), CCL2 (gene 6347); test: BSK_4H_MCP1: BioMAP Diversity Plus: 4H Assay for Monocyte Chemoattractant Protein-1 (MCP1) Biomarker Activity (AID 2283018); conditions: primary human endothelial cells (HUVEC); actives raise or lower the signal
Outline: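 HUVEC primary cells, 24 h post-dose, MCP-1 by ELISA. Gain or loss of signal fitted bidirectionally vs DMSO baseline. Cytotoxicity: SRB stain (0.1% after 10% TCA fixation), read 560 nm, parallel cultures.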

[15] = read-out: Human Leukocyte Antigen - DR isotype (HLADR), HLA-DRA (gene 3122); test: BSK_3C_HLADR: BioMAP Diversity Plus: 3C Assay for Human Leukocyte Antigen - DR isotype (HLADR) Biomarker Activity (AID 2283019); conditions: primary human endothelial cells (HUVEC); actives raise or lower the signal
Outline: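 Endothelial cells from human umbilical vein are treated with test chemical; after 24 h, HLA-DR levels are measured by ELISA. Data are fitted in both directions using DMSO as the baseline.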

[16] = read-out: Interleukin-8 (IL8), CXCL8 (gene 3576); test: BSK_3C_IL8: BioMAP Diversity Plus: 3C Assay for Interleukin-8 (IL8) Biomarker Activity (AID 2283020); conditions: primary human endothelial cells (HUVEC); actives raise or lower the signal
Outline: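 HUVEC, 3C stimulation; 24 h compound exposure; IL-8 read by ELISA; gain or loss of signal fitted relative to DMSO control.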

[17] = read-out: Monokine induced gamma interferon (MIG), CXCL9 (gene 4283); test: BSK_3C_MIG: BioMAP Diversity Plus: 3C Assay for Monokine induced gamma interferon (MIG) Biomarker Activity (AID 2283021); conditions: primary human endothelial cells (HUVEC); actives raise or lower the signal
Outline: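 HUVEC, 3C system; 24 h chemical exposure; MIG by ELISA; bidirectional fit vs DMSO baseline.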

[18] = target: human Vitamin D Receptor (VDR), VDR (gene 7421) (UniProt P11473); test: ATG_VDR_TRANS: Attagene TRANS-FACTORIAL HepG2 Assay for human Vitamin D Receptor (VDR) (AID 2283022; active = hit-call score of the fitted dose curve at least 0.9, where 1 is the maximum)
human Vitamin D Receptor (VDR), VDR (gene 7421), sequence (P11473 whole entry, looked up, the tested form may be a part): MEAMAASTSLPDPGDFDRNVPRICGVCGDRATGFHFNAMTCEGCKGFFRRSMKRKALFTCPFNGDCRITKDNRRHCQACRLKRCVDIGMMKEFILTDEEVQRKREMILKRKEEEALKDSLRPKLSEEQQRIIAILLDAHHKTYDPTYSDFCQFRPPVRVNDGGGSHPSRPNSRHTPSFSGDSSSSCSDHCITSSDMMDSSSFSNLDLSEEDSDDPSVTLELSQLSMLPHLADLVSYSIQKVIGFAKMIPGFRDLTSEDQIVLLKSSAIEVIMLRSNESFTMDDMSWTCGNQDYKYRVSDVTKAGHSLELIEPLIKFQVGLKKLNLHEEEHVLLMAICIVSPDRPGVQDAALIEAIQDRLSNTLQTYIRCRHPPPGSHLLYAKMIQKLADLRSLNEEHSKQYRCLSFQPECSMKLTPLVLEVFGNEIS
Outline: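 Fluorescence of labelled reporter cDNA fragments, resolved by capillary electrophoresis, gives mRNA induction after 24 h treatment of HepG2 cells carrying transfected Gal4-fusion reporter units. Activity is fitted in the positive direction with DMSO as baseline.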

[19] = BSK_3C_SRB: Viability Assessment in the BioMAP Diversity Plus: 3C Assay (AID 2283023); conditions: primary human endothelial cells (HUVEC);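 also: cells read 24 h after compound dosing; fitted both ways against DMSO so a hit may be signal rise or drop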
Outline: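 Cells were dosed with chemical, cultured 24 h, fixed with 10% TCA, stained with 0.1% SRB and read at 560 nm. Human umbilical vein endothelium was used; DMSO served as negative control and baseline.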

[20] = target: human RAR-related Orphan Receptor gamma (RORg), RORC (gene 6097) (UniProt P51449); test: ATG_RORg_TRANS: Attagene TRANS-FACTORIAL HepG2 Assay for human RAR-related Orphan Receptor gamma (RORg) (AID 2283011; active = hit-call score of the fitted dose curve at least 0.9, where 1 is the maximum)
human RAR-related Orphan Receptor gamma (RORg), RORC (gene 6097), sequence (P51449 whole entry, looked up, the tested form may be a part): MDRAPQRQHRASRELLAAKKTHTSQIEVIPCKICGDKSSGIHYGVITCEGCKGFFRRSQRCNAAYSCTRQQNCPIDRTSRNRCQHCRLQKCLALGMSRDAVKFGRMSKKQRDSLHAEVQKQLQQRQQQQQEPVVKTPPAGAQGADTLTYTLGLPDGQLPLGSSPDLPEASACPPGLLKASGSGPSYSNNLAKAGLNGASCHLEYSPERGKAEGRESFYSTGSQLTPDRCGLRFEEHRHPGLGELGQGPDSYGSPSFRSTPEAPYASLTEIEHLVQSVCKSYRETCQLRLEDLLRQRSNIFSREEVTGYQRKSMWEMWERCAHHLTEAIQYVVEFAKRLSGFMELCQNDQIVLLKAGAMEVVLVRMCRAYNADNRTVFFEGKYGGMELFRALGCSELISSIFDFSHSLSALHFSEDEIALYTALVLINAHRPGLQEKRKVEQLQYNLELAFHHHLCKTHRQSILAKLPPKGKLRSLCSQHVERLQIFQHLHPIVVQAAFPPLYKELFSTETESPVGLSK
Outline: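 Activity is scored as increase in GAL4-UAS reporter mRNA over DMSO, detected by fluorescent RT-PCR and capillary electrophoresis in HepG2 cells transiently expressing a RORg-Gal4 chimera, 24 h after dosing.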

Measured: AC50

E-selectin (Homo sapiens), sequence (P16581 whole entry, looked up): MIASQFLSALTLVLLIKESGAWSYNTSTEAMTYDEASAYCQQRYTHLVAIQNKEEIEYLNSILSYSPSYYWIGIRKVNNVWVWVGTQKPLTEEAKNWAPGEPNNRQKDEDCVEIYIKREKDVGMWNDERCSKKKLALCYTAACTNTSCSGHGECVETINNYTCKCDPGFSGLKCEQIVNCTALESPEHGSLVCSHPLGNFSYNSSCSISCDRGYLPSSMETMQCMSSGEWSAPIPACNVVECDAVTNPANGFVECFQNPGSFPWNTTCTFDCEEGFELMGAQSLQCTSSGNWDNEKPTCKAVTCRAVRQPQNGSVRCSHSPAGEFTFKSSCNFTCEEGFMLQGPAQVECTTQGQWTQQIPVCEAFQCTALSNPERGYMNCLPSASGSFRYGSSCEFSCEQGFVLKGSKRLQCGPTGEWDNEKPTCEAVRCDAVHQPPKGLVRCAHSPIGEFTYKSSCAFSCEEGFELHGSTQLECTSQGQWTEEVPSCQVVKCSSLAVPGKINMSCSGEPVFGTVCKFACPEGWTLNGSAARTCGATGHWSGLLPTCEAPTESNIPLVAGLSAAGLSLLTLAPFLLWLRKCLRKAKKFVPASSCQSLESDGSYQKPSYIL

N#Cc1c(-c2ccc(Cl)cc2)[nH]c(C(F)(F)F)c1Br
active: [3] 0.393 µM | [4] 573 nM | [5] 585 nM | [12] 7.11 µM | [13] 0.169 µM | [14] 0.14 µM | [15] 0.324 µM | [16] 0.0221 µM | [19] 1.61 µM
not listed: [20]
inactive: all other assays above

O=C(O)C(F)(F)C(F)(F)C(=O)O
not listed: [9]
inactive: all other assays above

COC(=O)C(F)(F)C(F)(F)OC(F)(C(F)(F)F)C(F)(F)OC(F)=C(F)F (centres undefined)
inactive: [1] | [2] | [3] | [7] | [20] | [8] | [10] | [11] | [12] | [13] | [14] | [15] | [16] | [17] | [18] | [19]
active: [1] 15.4 µM | [4] 124 nM and 241 nM and 127 nM | [9] 31.8 µM and 41.3 µM and 28.2 µM

CC(C)(C)c1ccc(O)cc1
active: [9] 69.3 µM
not listed: [5] | [6] | [10] | [18] | [20]
inactive: all other assays above

O=P(Oc1ccccc1)(Oc1ccccc1)Oc1ccccc1
active: [3] 24.9 µM | [4] 5500 nM | [5] 693 nM | [13] 33.5 µM | [14] 13.6 µM | [15] 33.1 µM | [16] 29.4 µM | [19] 30.2 µM
not listed: [6] | [7] | [20]
inactive: all other assays above
